In the library only some 11% were active in any assay of this set; here they are far more common.
OTUD3 block = human OTUD3 deubiquitinase inhibition. purified OTUD3, Ub-rhodamine fluorescence, 2 h. AID 1645858. 0.7% of 47,000 active. Q5T2D3. inhibition, % at 25 µM
USP17 inh = human USP17-like deubiquitinase inhibition | purified USP17, Ub-rhodamine cleavage fluorescence, 3 h | inhibition, % at 50 µM | 6.5% of 47,000 active
USP30 block = human USP30 deubiquitinase inhibition. purified USP30, Ub-rhodamine cleavage fluorescence. inhibition, % at 25 µM. Q70CQ3. 5.3% of 47,000 active
Target sequence (Q70CQ3 whole entry, looked up): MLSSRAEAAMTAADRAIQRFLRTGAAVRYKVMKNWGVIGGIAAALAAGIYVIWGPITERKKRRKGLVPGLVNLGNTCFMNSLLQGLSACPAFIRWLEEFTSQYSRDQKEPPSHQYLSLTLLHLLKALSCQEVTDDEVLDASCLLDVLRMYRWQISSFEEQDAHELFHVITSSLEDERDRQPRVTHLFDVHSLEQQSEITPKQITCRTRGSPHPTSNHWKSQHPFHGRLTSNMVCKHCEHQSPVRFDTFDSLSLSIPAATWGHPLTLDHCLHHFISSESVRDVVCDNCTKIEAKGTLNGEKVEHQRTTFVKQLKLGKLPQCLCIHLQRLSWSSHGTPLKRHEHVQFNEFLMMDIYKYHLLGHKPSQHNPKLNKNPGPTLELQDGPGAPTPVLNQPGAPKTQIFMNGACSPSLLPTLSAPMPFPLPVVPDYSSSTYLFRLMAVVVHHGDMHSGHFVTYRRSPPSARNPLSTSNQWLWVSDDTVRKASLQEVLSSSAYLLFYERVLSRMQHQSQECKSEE
USP28 block = blocks human USP28 ubiquitin-rhodamine cleavage | purified USP28, Ub-rhodamine cleavage fluorescence, 30 min | inhibition, % at 25 µM | 3% of 47,000 active | Q96RU2
Each line names hits and unclear results; the compound was inactive in the other large screens. Rule as the data show it: active = inhibition above about 30%; inactive = the rest.

Cc1c(-c2ccccc2)oc2c(C(=O)OCC(=O)Nc3cc(S(=O)(=O)N4CCOCC4)ccc3Cl)cccc2c1=O	none
CC(=O)N1CCCC(c2nc(N3CCOCC3)ncc2-c2cccnc2)C1 (configuration not stated)	USP30 block 37.3
O=C(Nc1ccccc1)N1CCCN(c2ccc([N+](=O)[O-])cn2)CC1	none
COc1ccc(N(C(=O)CCCC(=O)Nc2ccccn2)C(C(=O)NC2CCCCC2)c2ccc(Cl)cc2)c(OC)c1 (configuration not stated)	none
Cc1ccc(NC(=O)c2cccc(-n3cnnn3)c2)cc1	none
COC1=C(N)C(=O)c2nc(-c3nc(C(=O)O)c(C)c(-c4ccc(O)c(OC)c4O)c3N)ccc2C1=O	USP17 inh 46, USP28 block 31
COc1ccc(O)c(C(=O)c2cc(C#N)c(=O)n(-c3cccc(C(F)(F)F)c3)c2)c1	none
Cn1cc(S(=O)(=O)Nc2cnn(Cc3cccc(Cl)c3)c2)cn1	USP17 inh 31.2
CC(=O)c1cccc(NC(=O)c2cnc(N3CCCCC3)nc2C)c1	none
COc1cccc(/C=C2\C(=O)N(c3cccc(C)c3)C(=O)c3ccccc32)c1	USP17 inh 43
Cc1cc(C)nc(NC(=O)c2csnn2)c1	none
Cc1cccc(NCc2cc(=O)n3cccc(C)c3n2)c1C	none
CCCCc1ccc(NC(=O)COC(=O)c2cccnc2Nc2cccc(C(F)(F)F)c2)cc1	none
Cn1c(CCN2CCOCC2)nc2cc(NC(=O)c3ccc(F)cc3)ccc21	none
c1ccc(-c2cc(CSc3nc4ccccc4[nH]3)no2)cc1	USP17 inh 32.5
CCC(Sc1nc2cc(OC)c(OC)cc2c2nc(C)nn12)C(=O)Nc1cccc(C)c1 (configuration not stated)	none
Cc1ccc(S(=O)(=O)N(C)c2c(C)ccc(S(=O)(=O)N3CCCCC3)c2C)cc1	USP30 block 30
Cc1c(C#N)c2ccccc2n1CC(=O)NCc1ccc2c(c1)OCO2	USP17 inh 40.2, USP28 block 32.1
O=C(O)c1ccc(NCc2nc3ccccc3n2Cc2ccccc2F)cc1	none
Cc1nn(-c2ccc([N+](=O)[O-])cc2)c(C)c1-c1nc2ccccc2[nH]1	USP30 block 63, USP28 block 37
COc1ccc(C2CC(=O)N(Cc3ccc(F)cc3)c3ccccc3S2(=O)=O)cc1OC (configuration not stated)	none
CC(C)=CCC/C(C)=C/Cc1c(O)cc2c(c1O)C(=O)OC2	OTUD3 block 79.4, USP17 inh 63.0, USP28 block 74.4
COc1ccc(Cl)cc1-n1nnc(C(=O)N2CCc3ccccc3C2)c1C	USP30 block 83.1, USP28 block 32.6 (no result: USP17 inh)
COc1ccc(-n2ccc(=O)c(-c3nc(-c4ccccc4C)no3)n2)cc1	USP30 block 37.6
Cc1cc(C)c(NC(=O)CNc2ccc(C#N)cn2)c(C)c1	none
Cc1nn(-c2cccc(F)c2)c2c1C(C(=O)c1ccc(Cl)s1)CC(=O)N2 (configuration not stated)	USP30 block 50
COCc1cc(Sc2ccc(OC)cc2)nc(-c2ccccc2)n1	none
Cn1c(=O)c2c(c3ccccc31)O[C@](C)(CO)C(O)C2 (some centres not stated)	none
CC1NC(=O)[C@@H]2C[C@@H](C(=O)N3CCNCC3)[C@H]1N2Cc1ccccc1 (some centres not stated)	none
O=C(COc1ccc(Cl)cc1)NCc1nnc(SCC(=O)N2CCN(c3ccccc3)CC2)o1	USP17 inh 40.6, USP30 block 38.5
O=C(c1ccncc1)N1CCC2(CC1)CC1(CO2)Nc2ccccc2-n2cccc21 (configuration not stated)	USP17 inh 38.1
O=C(NCc1cccc(Cl)c1)c1cnn(-c2ccc(Cl)cc2)c1C1CCNCC1	none
CN(C)S(=O)(=O)c1cccc(NC(=O)c2ccc(N3CCCC3=O)cc2)c1	USP17 inh 48, USP30 block 32, USP28 block 44
Cc1ccc(Cl)cc1N(Cc1ccc(C(=O)N2CCOCC2)cc1)S(=O)(=O)c1ccccc1	USP30 block 49.6 (no result: USP17 inh)
COc1ccc(NC(=O)CSc2nc3ccccc3c3nc(C)nn23)cc1OC	USP17 inh 37, USP30 block 32
O=C(CCc1ccccc1)Nc1nnc(-c2ccc(Br)cc2)s1	none (no result: USP17 inh)
O=C1CNc2ccc(C(=O)NCCC3=CCCCC3)cc2N1	none (no result: USP30 block, USP28 block)
N=c1sccn1CC(=O)Nc1ccc(Oc2ccccc2)cc1	USP28 block 37.1
CCOC(=O)c1c(C)oc2ccc(N(C(=O)c3ccncc3)S(=O)(=O)c3ccc(OCC)cc3)cc12	USP28 block 38

Compound activity as filed in PubChem BioAssay.
